Source: PubChem BioAssay
The full list was thinned out, with hits kept by preference.
LmPK inh: blocks Leishmania mexicana pyruvate kinase activity; purified LmPK, Kinase-Glo ATP luminescence, 1 h; AID 1721; actives 0.37% (n = 290,000); Potency, µM (series often up to 57.5 µM), for the others: at the highest dose activity change, negative = inhibition, actives largely listed as inhibitors; note: potency is the fitted concentration of half-maximal effect; % is set by controls: 0 for no effect and ±100 for the full control effect
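qHTS format; LmPK 0.1 nM; substrates PEP 0.5 mM and ADP 0.1 mM. One-hour room-temperature incubation, then coupled luciferase luminescence; 0.5 nM enzyme wells mark activation.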
Giardia FBPA inh: inhibitors of Giardia lamblia fructose-1,6-bisphosphate aldolase; A8B2U2; purified Giardia FBPA; Potency, µM (doses to about 59.6 µM), for inactives: top-dose activity, negative = inhibition, usual class: inhibitors; actives 0.71% (n = 290,000); AID 2451; note: potency is the fitted concentration of half-maximal effect; % is set by controls: 0 for no effect and ±100 for the full control effect; nearly all actives have a fitted effect of over 55% in size
Target sequence (A8B2U2 whole entry, looked up): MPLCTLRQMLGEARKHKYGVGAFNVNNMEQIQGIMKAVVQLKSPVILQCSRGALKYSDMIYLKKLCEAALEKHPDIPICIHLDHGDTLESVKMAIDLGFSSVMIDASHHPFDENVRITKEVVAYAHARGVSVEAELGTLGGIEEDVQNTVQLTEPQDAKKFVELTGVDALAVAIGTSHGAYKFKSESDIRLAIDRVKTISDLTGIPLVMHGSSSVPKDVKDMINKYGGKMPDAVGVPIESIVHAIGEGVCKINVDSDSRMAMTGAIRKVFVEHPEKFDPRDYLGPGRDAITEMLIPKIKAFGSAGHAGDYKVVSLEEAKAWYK
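Giardia FBPA (40 nM reagent) was preincubated 10 min at RT with compound (up to 57.5 uM final), then substrate plus GAPDH/TPI/NAD/arsenate coupling system with diaphorase/resazurin was added; resorufin fluorescence (525/598 nm) was read after 20 min.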
TbPYK inhibitor: T. brucei pyruvate kinase inhibition | Q57TT1 | TbPYK enzyme, Kinase-Glo Plus ATP luminescence, 45 min | Potency, µM (highest dose often 76.8 µM), for the others: at the highest dose activity, negative = inhibition, usual class: inhibitors | actives 0.12% (n = 410,000) | AID 624173; note: potency is the fitted concentration of half-maximal effect; % is set by controls: 0 for no effect and ±100 for the full control effect; nearly all actives have a fitted effect of over 50% in size
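Glycolytic pyruvate kinase of T. brucei was incubated with substrate, test compound and 130 uM ADP for 45 minutes at room temperature. Luminescent Kinase-Glo Plus signal was measured after 10 minutes.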
Sm TGR inh: S. mansoni TGR enzyme inhibition. Q962Y6. purified TGR, DTNB reduction, TNB absorbance 405 nm. Potency, µM (doses to about 114 µM), inactives show top-dose activity change, negative = inhibition, usual class: inhibitors. actives 3% (n = 360,000). AID 485364; note: potency is the fitted concentration of half-maximal effect; % is set by controls: 0 for no effect and ±100 for the full control effect; nearly all actives have a fitted effect of over 60% in size
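First, TGR (20 nM dispensed) and NADPH were mixed with compound. Second, a 15 min room-temperature incubation followed. Third, further NADPH and then DTNB were added to start the reaction. Finally, TNB absorbance was monitored kinetically.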
CHX counter: counter-screen hit for Shiga toxin inhibitors, cycloheximide; cell reporter, cycloheximide protein synthesis inhibition counterscreen; max response, %; actives 12% (n = 300,000); AID 2314; in the data active = max response mostly above about 13%, no sharp cut-off; inactive = mostly below about 14%; note: read at 38.3 µM for the half of the compounds with a filed dose; 0% is about no effect
Shiga toxin inh: Shiga toxin inhibition | inhibition, % at 38.7 µM | AID 2315 | actives 9.2% (n = 290,000) | Vero cells, Shiga toxin protein synthesis inhibition reporter; in the data active = inhibition mostly above about 28%, no sharp cut-off; inactive = mostly below about 43%; note: 0% is about no effect
* = called active by the depositor; [ ] = dose if it differs, or a comment. Unless noted, calls come from the whole dose curve; as a rule, active = well fitted curve in the direction sought with a large enough effect; inconclusive = small, poorly fitted or top-dose-only effect, or another doubt; inactive = no such curve, though single readings can be large; an effect the other way counts as inactive or inconclusive.

Screening CN1CCN(CC(=O)Nc2ccccc2C(F)(F)F)CC1 returned LmPK inh -2%, Giardia FBPA inh inconclusive, TbPYK inhibitor -11%, Sm TGR inh 19%, CHX counter 7 and Shiga toxin inh 4.
CCN(CC)c1ccc(NC(=O)Nc2ccccc2)cc1 was read as LmPK inh -5%, Giardia FBPA inh 0%, TbPYK inhibitor -1%, Sm TGR inh -29%, CHX counter 48* and Shiga toxin inh 58*.
`O=C(O)c1ccccc1C(=O)Nc1ccc(Oc2cccc3ccccc23)cc1` gave LmPK inh 0%, Giardia FBPA inh 13%, TbPYK inhibitor -1%, CHX counter -12 and Shiga toxin inh -26.
For O=C(CSc1nncc2ccccc12)Nc1ccccc1 the results were LmPK inh 2%, Giardia FBPA inh -4%, TbPYK inhibitor -2%, Sm TGR inh 0%, CHX counter 13 and Shiga toxin inh -7.
`CS/C(N)=N/N=C/c1cc(Br)cc(Br)c1O` gave LmPK inh -6%, Giardia FBPA inh 5%, TbPYK inhibitor 4%, Sm TGR inh 9%, CHX counter 17* and Shiga toxin inh 65*.
Screening OC[C@H]1O[C@@H](Oc2cc(O)cc(/C=C/c3ccc(O)cc3)c2)[C@H](O)[C@@H](O)[C@@H]1O returned LmPK inh 1%, Giardia FBPA inh -4%, Sm TGR inh 8%, CHX counter 27* and Shiga toxin inh 95*.
`COC(=O)NC(c1cccs1)C(C(C)=O)C(=O)OC` (stereo not given) gave Giardia FBPA inh 0%[12.9 µM].
`CC(C)=N/N=C1\NC(=O)C(C)S1` (stereo not given) gave LmPK inh -1%, Giardia FBPA inh inconclusive, TbPYK inhibitor 0%, Sm TGR inh 1%, CHX counter 29* and Shiga toxin inh 27.
Screening CCCCCc1ccnc(CC(=O)c2ccc(OC)cc2)c1 returned TbPYK inhibitor 2%.
For O=S(=O)(c1ccccc1)c1cc(O)ccc1O the results were LmPK inh -3%, Giardia FBPA inh -5%, TbPYK inhibitor -18%, Sm TGR inh 28µM*, CHX counter -3 and Shiga toxin inh -14.
Screening COc1cccc(OCc2cc(C(=O)N3CCN(C)C(c4ccccc4)C3)no2)c1 (stereo not given) returned LmPK inh -2%, TbPYK inhibitor 0%, Sm TGR inh -8%, CHX counter 32* and Shiga toxin inh 77*.
Screening Cc1cc(C(=O)COC(=O)[C@H](C)NC(=O)c2ccco2)c(C)n1Cc1ccco1 returned LmPK inh -2%, Giardia FBPA inh -5%, TbPYK inhibitor -20%, Sm TGR inh -13%, CHX counter 35* and Shiga toxin inh 59*.
`CC(OC(=O)Cc1ccccc1[N+](=O)[O-])C(=O)NC(=O)NC1CCCCC1` (stereo not given) gave TbPYK inhibitor -18% and Sm TGR inh 2%.
Cn1cnnc1SCC(=O)Nc1ccc2nc(SCc3cccc4ccccc34)sc2c1 was read as LmPK inh 1%, Giardia FBPA inh 0%, TbPYK inhibitor 0%, Sm TGR inh 5%, CHX counter -4 and Shiga toxin inh -9.
`Brc1ccc(-c2csc(N3CCOCC3)n2)cc1` gave LmPK inh -1%, Giardia FBPA inh -6%, TbPYK inhibitor inconclusive, Sm TGR inh 19%, CHX counter 63* and Shiga toxin inh 136*.
`Cn1cnc2cc(NCc3ccc(Cl)cc3)ccc21` gave LmPK inh 0%, Giardia FBPA inh 24%, TbPYK inhibitor -3%, Sm TGR inh -16%, CHX counter 45* and Shiga toxin inh 60*.
Screening COCCNc1nnc(SC(C)C(=O)Nc2ccc(-c3nc4ccc(C)cc4s3)cc2)s1 (stereo not given) returned LmPK inh 0%, Giardia FBPA inh -1%, TbPYK inhibitor -3%, Sm TGR inh 5%, CHX counter 28* and Shiga toxin inh 93*.
Screening O=C(CSc1nnc(-c2cccc(Cl)c2)o1)Nc1ccc2c(c1)OCCO2 returned LmPK inh -4%, Giardia FBPA inh -1%, TbPYK inhibitor -4%, Sm TGR inh -1%, CHX counter 15 and Shiga toxin inh 36*.
CN(C(=O)COC(=O)c1ccc2ccccc2n1)C1CCCCC1 was read as TbPYK inhibitor 25%.
For O=C(c1ccncc1)c1ccc(NC(=O)c2cccs2)cc1 the results were LmPK inh 4%, Giardia FBPA inh -17%, TbPYK inhibitor 3%, Sm TGR inh 12%, CHX counter 29* and Shiga toxin inh 148*.
`O=C(c1csnn1)N1CCC2(CCCN(c3ncccn3)C2)CC1` gave Giardia FBPA inh 6% and TbPYK inhibitor -13%.
Brc1ccccc1OCCCCN1CCCCC1 was read as LmPK inh -1%, Giardia FBPA inh 10%, TbPYK inhibitor 3%, Sm TGR inh 7%, CHX counter 1 and Shiga toxin inh -5.
Screening Cc1c(-c2ccccc2)c(=O)oc2c(CN3CCOCC3)c(O)ccc12 returned TbPYK inhibitor -7% and Sm TGR inh 4%.
For Cc1cc(C)n(CCc2nc(-c3ccco3)cs2)n1 the results were LmPK inh 11%, Giardia FBPA inh inconclusive, TbPYK inhibitor -13%, Sm TGR inh 40µM*, CHX counter -1 and Shiga toxin inh 24.
COC(=O)c1ccc(N=NN2CCCCCC2)cc1 was read as LmPK inh -3%, Giardia FBPA inh 3%, TbPYK inhibitor 2%, Sm TGR inh 0%, CHX counter 79* and Shiga toxin inh 88*.
For CCCC(C)NNC(=O)c1cc2ccccc2[nH]1 (stereo not given) the results were LmPK inh 1%, Giardia FBPA inh 1%, TbPYK inhibitor -5%, Sm TGR inh -24%, CHX counter -2 and Shiga toxin inh 20.
For CC1CN(C2CCCCC2)C(=S)N(c2ccccc2)C1=O (stereo not given) the results were TbPYK inhibitor 4%.
O=C1CC(N(O)C2CC(=O)N(Cc3ccccc3)C2=O)C(=O)N1Cc1ccccc1 (stereo not given) was read as LmPK inh 4%, Giardia FBPA inh -4%, TbPYK inhibitor -21%, Sm TGR inh inconclusive, CHX counter -3 and Shiga toxin inh -4.
